PostGolgi yeast – growth inhibition of a yeast mutant, post-Golgi transport screen; post-Golgi transport phenotypic cell assay; inhibition, % at 10 µM; 98,000 tested, 0.9% active;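 note: yeast cells grown in 1536-well plates; yeast grown about 18 h at 30C before absorbance read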
PostGolgi ctrl – growth of the yeast control strain, post-Golgi counter-screen | efflux-deficient yeast background strain, growth absorbance A615, 16 h | inhibition, % at 10 µM | 98,000 tested, 5% active | AID 738
CYP2C9 activ – increases human cytochrome P450 2C9 activity; recombinant CYP2C9, luciferin-H conversion, luminescence; hits give high values; factor 1 = untreated enzyme, 0 = blocked; activation factor at 5 µM; P11712; 96,000 tested, 1.4% active; AID 1024;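 active = activation factor of 2 or more for CYP2C9 at a 5 µM dose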
CYP2C19 activ – activators of human cytochrome P450 2C19; P33261; recombinant CYP2C19, luciferin-H EGE luminescence; hits give high values; 0 = fully inhibited enzyme, 1 = untreated enzyme; activation factor at 5 µM; 96,000 tested, under 10 active; AID 1025;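 active = activation factor of at least 2 at 5 µM in the primary screen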
Target sequence (P33261 whole entry, looked up): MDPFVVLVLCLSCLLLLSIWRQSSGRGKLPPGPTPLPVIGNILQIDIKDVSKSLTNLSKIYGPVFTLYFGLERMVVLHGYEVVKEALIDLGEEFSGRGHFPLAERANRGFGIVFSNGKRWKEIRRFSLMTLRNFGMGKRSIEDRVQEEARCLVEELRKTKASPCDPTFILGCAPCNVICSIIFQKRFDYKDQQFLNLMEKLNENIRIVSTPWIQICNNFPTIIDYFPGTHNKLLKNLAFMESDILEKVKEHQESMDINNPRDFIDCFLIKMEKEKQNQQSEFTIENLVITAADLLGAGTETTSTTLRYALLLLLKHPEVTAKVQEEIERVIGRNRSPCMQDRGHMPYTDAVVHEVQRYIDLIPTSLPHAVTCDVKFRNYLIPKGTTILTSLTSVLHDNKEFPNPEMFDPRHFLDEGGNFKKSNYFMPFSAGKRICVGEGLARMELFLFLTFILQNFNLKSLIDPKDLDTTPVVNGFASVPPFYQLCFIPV
CYP2C9 inhib – inhibitors of human CYP2C9 | P11712 | CYP2C9 Supersomes, luciferin-H conversion, luminescence | inhibition, % at 5 µM | 96,000 tested, 20% active | AID 777;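 active = blocking of liver enzyme CYP2C9 beyond about 50% at 5 µM, limit read from the data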
CYP2C19 inh – inhibitors of human CYP2C19. P33261. CYP2C19 Supersomes, luciferin-H EGE luminescence, 30 min. inhibition, % at 5 µM. 96,000 tested, 21% active. AID 778;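 active = CYP2C19 inhibition above a set limit at 5 µM in the primary screen, cut at about 50% in these data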
Large screens that a line does not name were inactive. The list is not random: actives were taken first. Their share in the collection is about 32%. Cut-off read from the data, not from the text of the source, unless noted: active = inhibition above about 30%; inactive = the rest.

C=CCn1c(CCNC(=O)c2ccccc2F)nnc1SCC(=O)Nc1nc2ccccc2s1	CYP2C9 inhib 59
CC(C)CNc1nnnc2c1sc1nc(N3CCOCC3)c3c(c12)CC(C)(C)SC3	CYP2C9 inhib 80.6
Cc1ccc(N(CC(=O)N/N=C/c2cccs2)S(C)(=O)=O)cc1Cl	CYP2C9 inhib 69
Cc1nn(C)c(C)c1S(=O)(=O)N(CC(=O)NCc1ccco1)c1ccc(C(C)C)cc1	none (no result: CYP2C9 activ, CYP2C19 activ, CYP2C9 inhib, CYP2C19 inh)
CCCCCCC1/C(=N/O)CCC1C(=O)OC (stereo unspecified)	CYP2C19 inh 66
CC(=O)c1ccc(N(C)C)c2c(N(C)C)cccc12	none
CCC(=O)N1CCc2cc(S(=O)(=O)NCCCN3CCN(Cc4ccccc4)CC3)ccc21	none
COc1ccc(N2C(=O)C3CCCN3C2c2ccc(C)cc2)cc1Cl (stereo unspecified)	none
N#CCCN(C(=O)COC(=O)c1ccc2c(c1)NC(=O)CS2)c1ccc2c(c1)OCCO2	none
O=C(COC(=O)CCC(=O)Nc1nccs1)NCc1ccco1	none
COc1ccc(S(=O)(=O)N2CCC(C(=O)N3CCc4ccccc4C3)CC2)cc1Cl	PostGolgi ctrl 49, CYP2C19 inh 92
Cc1cc(NC(=O)CSc2nnc3c(C)cc4cc5c(cc4n23)OCO5)no1	none (no result: PostGolgi yeast, PostGolgi ctrl)
CCOC(=O)c1ccc(S(=O)(=O)N2CCN(S(=O)(=O)CC)CC2)cc1	none
O=C1[C@@H]2[C@H](C(=O)N1Cc1cccnc1)[C@H]1C=C[C@@H]2C1	none
C=C(C)CN(CC)c1nc(N)c2c(N)nc3c(c2c1C#N)CC(=O)N3C12CC3CC(CC(C3)C1)C2	CYP2C9 inhib 92
Cc1nnc(SCc2ccc3c(c2)OCO3)s1	CYP2C9 inhib 55, CYP2C19 inh 69
Cc1nnc(SCCn2c(N3CC(C)CC(C)C3)nc3c2c(=O)[nH]c(=O)n3C)s1 (stereo unspecified)	CYP2C9 inhib 61
O=c1[nH]c(=S)c2c(n1-c1ccccc1)CCC2	none
Cc1nnc2ccc(Oc3ccc(-c4ccccc4)cc3)nn12	none
Cc1n[nH]c(C)c1N=Nc1cc(Cl)ccc1Cl	none
Cc1ccc(N(CC(=O)NCc2ccco2)S(=O)(=O)c2ccccc2)cc1	CYP2C9 inhib 92, CYP2C19 inh 94
CN(C)S(=O)(=O)Oc1cccc(C(=O)Nc2cccc(Cl)c2)c1	CYP2C9 inhib 82, CYP2C19 inh 70
COc1ccc(S(=O)(=O)N2CC3CCCN3c3cc(C(F)(F)F)ccc32)cc1 (stereo unspecified)	CYP2C19 inh 92
CCCN(CCC)CCNC(=O)C1CC(=O)N(c2ccc(OC)cc2)C1c1ccc(OC)cc1 (stereo unspecified)	none
CCOc1ccccc1NC(=O)CSc1nnnn1-c1ccccc1	none
